C diff HTS: C. difficile growth inhibition. Clostridium difficile clinical isolate growth, OD600, 24 h; stronger effect = lower value. growth activity, negative = inhibition, % at 16 µg/mL (by protocol). actives 0.25% (n = 86,000);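 active = mean growth activity at or below -80% and every replicate also at or below -80%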;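 also: 0% = DMSO wells and -100% = levofloxacin 16 µg/mL wells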
* hit, by the source's call; ! = not confirmed by another sample. The entries come from a sample that favours hits as a whole.

SMILES	C diff HTS
O=C(Nc1ccc2c(c1)OCO2)N[C@@H]1CC[C@@H](CCNC(=O)C2CCCCC2)O[C@H]1CO	-2
COc1ccc(NC(=O)N2CC[C@@H]3[C@@H](CO)N(C)c4ccc(Br)cc4[C@@H]32)cc1	16
Fc1ccc(CN2[C@@H]3CNC[C@H]2C3c2ccc(-c3ccccc3)cc2)cc1 (stereo partly specified)	13
N#Cc1ccc(-c2ccc(C3[C@@H]4CN(C(=O)Nc5ccc(C(F)(F)F)cc5)C[C@H]3N4)cc2)cc1 (stereo partly specified)	-96*!
Cc1ccc(-c2ccc([C@H]3[C@H](CO)N4CCCCN(C(=O)Nc5cccc(F)c5)C[C@@H]34)cc2)cc1	-99*
OC[C@@H]1Nc2ccc(-c3ccccc3)cc2[C@@H]2[C@H]1CCN2Cc1ccccc1F	-7
N#C[C@H]1[C@H](c2ccc(C#CCC3CCCC3)cc2)[C@H](CO)N1C(=O)c1ccccn1	-7
C[C@H]1CN([C@@H](C)CO)S(=O)(=O)c2ccc(/C=C/c3ccccc3)cc2O[C@@H]1CN(C)Cc1ccc(C(=O)O)cc1	17
CC(=O)N1CC(=O)N2[C@H](CO)[C@@H](c3ccc(-c4ccc(C(=O)N(C)C)cc4)cc3)[C@H]2C1	-1
O=C(C[C@@H]1CC[C@@H]2[C@H](COC[C@H](O)CN2C(=O)Nc2ccc(C(F)(F)F)cc2)O1)NCC1CC1	-54
CCC(=O)N(C)C[C@@H]1Oc2cc(C#Cc3cccnc3)ccc2S(=O)(=O)N([C@H](C)CO)C[C@H]1C	0
O=C(Nc1ccc2c(c1)OCO2)N1C[C@@H]2N[C@H](C1)C2c1ccc(C=Cc2ccccc2)cc1 (stereo partly specified)	-99*!
COc1ccc(S(=O)(=O)N2C[C@H](O)COC[C@H]3O[C@H](CC(=O)NCCN4CCCCC4)CC[C@@H]32)cc1	-1
O=C(Nc1ccc(F)cc1)N1[C@@H]2CNC[C@H]1C2c1ccc(-c2ccc(F)cc2)cc1 (stereo partly specified)	40
COc1cccc(-c2ccc3c(c2)[C@H]2[C@H](CCN2C(=O)Nc2ccccc2OC)[C@H](CO)N3C)c1	14
O=C(c1ccc2c(c1)OCO2)N1C[C@@H]2N[C@H](C1)C2c1ccc(/C=C/c2ccccc2)cc1 (stereo partly specified)	47
O=C(C[C@@H]1CC[C@H]2[C@@H](COC[C@H](O)CN2C(=O)Nc2ccc(C(F)(F)F)cc2)O1)NCC1CCCCC1	-5
N#Cc1cccc(-c2ccc(C3[C@@H]4CN(C(=O)C5CCCC5)C[C@H]3N4)cc2)c1 (stereo partly specified)	13
Cc1ccccc1-c1ccc([C@@H]2[C@H](CO)N3CCCCN(C(=O)Nc4ccc(F)cc4)C[C@@H]23)cc1	-99*
COc1ccc(C#Cc2ccc([C@@H]3[C@@H](CO)N4CCCCN(Cc5ccccc5F)C[C@H]34)cc2)cc1	-97*
C[C@H](CO)N1C[C@H](C)[C@H](CN(C)Cc2ccc(C(=O)O)cc2)Oc2ccc(NC(=O)Cc3cn(C)c4ccccc34)cc2CC1=O	-2
CNC[C@H]1Oc2ccc(NC(=O)Nc3ccc(C(F)(F)F)cc3)cc2CC(=O)N([C@@H](C)CO)C[C@@H]1C	7
C/C=C/c1ccc(C2[C@@H]3CN(S(=O)(=O)c4ccc(C)cc4)C[C@H]2N3)cc1 (stereo partly specified)	-15
COCC(=O)N1CC2(C1)[C@@H](c1ccc(-c3cccc(F)c3)cc1)[C@@H](CO)N2C(=O)C1CC1	-13
Cc1noc(C)c1NC(=O)Nc1cccc2c1O[C@@H](CN(C)C(=O)Nc1c(C)noc1C)[C@@H](C)CN([C@@H](C)CO)C2=O	-2
SMILES	C diff HTS
CN(C)CC(=O)N[C@@H]1CC[C@H](CC(=O)NCc2ccccc2F)O[C@@H]1CO	72
O=C(C[C@H]1CC[C@@H]2[C@H](COC[C@H](O)CN2C(=O)Nc2ccc(Cl)c(Cl)c2)O1)NCc1ccc(F)cc1	-91*
CC(=O)N(C)C[C@@H]1Oc2cc(-c3cccc(C#N)c3)ccc2S(=O)(=O)N([C@@H](C)CO)C[C@H]1C	5
O=C(c1ccccc1F)N1CC(=O)N2[C@@H](CO)[C@@H](c3ccc(-c4cccnc4)cc3)[C@@H]2C1	-6
Cc1ccc(-c2ccc(C3[C@@H]4CN(C(=O)Nc5ccc(C(F)(F)F)cc5)C[C@H]3N4)cc2)cc1 (stereo partly specified)	-92*!
COc1cc(CN2C[C@@H]3N[C@H](C2)C3c2ccc(/C=C/c3ccccc3)cc2)cc(OC)c1 (stereo partly specified)	11
O=S(=O)(c1ccccc1)N1C[C@@H]2N[C@H](C1)C2c1ccc(-c2ccccc2)cc1 (stereo partly specified)	56
CCCNC(=O)N1CC(=O)N2[C@H](CO)[C@H](c3ccc(-c4ccc(C)cc4)cc3)[C@@H]2C1	4
COCCNC(=O)C[C@@H]1C[C@H]2c3cc(NC(=O)COC)ccc3O[C@H]2[C@@H](CO)O1	4
COCC#Cc1ccc([C@@H]2[C@H]3CN(Cc4ccccc4F)CCCCN3[C@H]2CO)cc1	2
C[C@@H]1CN([C@H](C)CO)C(=O)c2cc(NC(=O)CCC(F)(F)F)ccc2O[C@@H]1CN(C)C(=O)NC1CCCCC1	0
O=C(Nc1ccccc1F)N1CCCCN2[C@H](CO)[C@@H](c3ccc(/C=C/c4ccccc4)cc3)[C@@H]2C1	50
CCCNC(=O)N1CC2(CN(C(=O)C3CCOCC3)C2)c2c([nH]c3cc(OC)ccc23)[C@H]1CO	9
O=C(CN1CCOCC1)N1CC[C@@H]2[C@H](CO)Nc3ccc(-c4ccc(F)cc4)cc3[C@@H]21	-14
Cc1ccc(S(=O)(=O)N(C)C[C@H]2Oc3ccc(NC(=O)Cc4cn(C)c5ccccc45)cc3C(=O)N([C@H](C)CO)C[C@H]2C)cc1	-7
C[C@@H]1CN([C@H](C)CO)S(=O)(=O)c2ccc(-c3ccccc3)cc2O[C@@H]1CN(C)S(=O)(=O)c1ccccc1F	3
COc1ccc(C#Cc2ccc([C@H]3[C@@H](CO)N4CCCCN(C(=O)Nc5ccc(F)cc5)C[C@H]34)cc2)cc1	17
CO[C@@H]1CN(C)C(=O)c2ccc(NC(=O)Nc3cc(Cl)cc(Cl)c3)cc2OC[C@H](C)NC[C@@H]1C	-100*
O=C(Nc1ccc(C(F)(F)F)cc1)N1[C@@H]2CNC[C@H]1C2c1ccc(/C=C/c2ccccc2)cc1 (stereo partly specified)	-103*!
O=C(Nc1ccc(F)cc1)N1[C@@H]2CNC[C@H]1C2c1ccc(-c2ccccc2)cc1 (stereo partly specified)	59
O=C(C[C@H]1CC[C@@H]2[C@H](COC[C@H](O)CN2C(=O)Nc2ccc(Cl)c(Cl)c2)O1)NCc1ccc(Cl)cc1	-52
COc1ccc(NC(=O)N2CC[C@@H]3[C@@H](CO)N(C)c4ccc(-c5ccc(F)cc5)cc4[C@@H]32)cc1	42
CO[C@@H]1CN(C)C(=O)c2cc(NC(=O)c3ccc(F)cc3)ccc2OC[C@H](C)NC[C@H]1C	1
O=C(C[C@@H]1CC[C@H]2[C@@H](COC[C@H](O)CN2C(=O)Nc2ccc(Cl)c(Cl)c2)O1)NC1CCC1	89
C[C@H](CO)N1C[C@H](C)[C@@H](CN(C)C(=O)Nc2ccc3c(c2)OCO3)OCCCC[C@H](C)Oc2ccc(NC(=O)Cc3ccccc3)cc2C1=O	2
